The results in this text go back to PubChem BioAssay (NCATS).

Experiment [1] in a line: AP1 Signaling Pathway (AID 357). Note: % is set by controls: 0 for no effect and ±100 for the full control effect. The settings on record: ME-180 AP-1-bla reporter, EGF-induced, beta-lactamase ratio, 5 h; at 17.2 µM (top of the series) unless noted. In a few lines: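 ME-180 cells with beta-lactamase reporter under AP-1 response element, stimulated with EC50 EGF; compounds tested in titration series, 5 h at 37 °C. CCF4 substrate added 2.5 h at room temperature; 460/530 nm emission ratio gave %activity and AC50.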

Experiment [2] is described as follows: NFAT Signaling Pathway (AID 444).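 Note: carbachol stimulus at about its EC50 of 1 µM final; % is set by controls: 0 for no effect and ±100 for the full control effect.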 The following applies: Jurkat NFAT-bla M1, carbachol, beta-lactamase ratio, 5 h; at 17.2 µM (top of the series) unless noted. The method, boiled down: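 Jurkat cells with NFAT-driven β-lactamase reporter and co-expressed M1 receptor, stimulated with carbachol (final 1 uM, ~EC50), compound titration, 5 h at 37 °C. CCF4 loaded 1 h at RT; 460/530 nm ratio gave %activity and AC50.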

Experiment [3] is described as follows: Stat Signaling Pathway (AID 446).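 Note: ME-180 cervical cancer cells given 40 pM IL-6 alongside compound; SIE-controlled beta-lactamase reporter measured as 460/530 nm FRET emission ratio; % is set by controls: 0 for no effect and ±100 for the full control effect.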 The following applies: ME-180 SIE beta-lactamase reporter, IL-6 stimulated, 5 h; at 17.2 µM (top of the series) unless noted. In a few lines: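 FRET read-out (405 nm excitation, 460/530 nm emission) of a beta-lactamase reporter under a STAT-inducible element in ME-180 cervical carcinoma cells. Cells with compound receive 40 pM IL-6 for 5 h. Values are normalised to AC90 stimulation and AC90 JAK-inhibitor controls.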

For experiment [4], the target named is Glucocorticoid receptor (Homo sapiens) (UniProt P04150). Briefly: GR-GFP Redistribution (AID 450;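 active = compounds whose dose series gives a full or clear partial fitted curve of increased nuclear translocation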; note: potency is the fitted concentration of half-maximal effect).
Sequence of Glucocorticoid receptor (Homo sapiens) (P04150 whole entry, looked up): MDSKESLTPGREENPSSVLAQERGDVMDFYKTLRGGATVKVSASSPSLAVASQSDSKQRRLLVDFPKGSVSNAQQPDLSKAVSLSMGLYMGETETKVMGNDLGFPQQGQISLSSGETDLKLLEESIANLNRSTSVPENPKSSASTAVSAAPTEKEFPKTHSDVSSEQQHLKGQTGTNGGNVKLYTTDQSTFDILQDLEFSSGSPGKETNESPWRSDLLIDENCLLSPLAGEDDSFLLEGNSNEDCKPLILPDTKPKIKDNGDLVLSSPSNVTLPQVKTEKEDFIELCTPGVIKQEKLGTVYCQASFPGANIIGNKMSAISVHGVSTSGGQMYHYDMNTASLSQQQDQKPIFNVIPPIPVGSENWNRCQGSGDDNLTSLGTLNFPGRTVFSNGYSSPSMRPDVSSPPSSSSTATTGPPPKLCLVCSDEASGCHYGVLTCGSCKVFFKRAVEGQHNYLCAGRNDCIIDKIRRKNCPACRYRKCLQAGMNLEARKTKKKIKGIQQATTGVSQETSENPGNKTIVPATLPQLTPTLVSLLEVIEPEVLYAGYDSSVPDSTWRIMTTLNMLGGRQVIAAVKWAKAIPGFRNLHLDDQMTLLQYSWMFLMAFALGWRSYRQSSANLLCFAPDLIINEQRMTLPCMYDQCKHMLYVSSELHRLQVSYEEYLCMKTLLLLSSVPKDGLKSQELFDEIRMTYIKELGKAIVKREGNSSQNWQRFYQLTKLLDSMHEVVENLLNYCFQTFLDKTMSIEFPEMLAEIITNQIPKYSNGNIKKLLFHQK
The nature of experiment [5]: qHTS Assay for Identification of Small Molecule Agonists for Hypoxia Response Element Signaling Pathway (AID 914; active = well fitted activation curve with a large enough effect in the signal ratio, with a control signal flat, not every such curve was filed as active; the % refers to the signal ratio; note: potency is the fitted concentration of half-maximal effect; for activation: % of control where 0% means no effect). The settings on record: ME-180 (cervical carcinoma) HRE-bla reporter, beta-lactamase ratio, CoCl2, 17 h; activation: hits give high values. The method, boiled down: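 Read-out: CCF4 FRET ratio of 460nm to 530nm emission (excitation 405nm) after 2.5 hours at room temperature, taken from HRE-bla ME-180 cells that had been exposed to compound and EC50 CoCl2 for 17 hours.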

Molecules are shown by their SMILES. Values without a mark were called inactive. Results filed as inconclusive are left out. Active and inactive are the calls of the source. Unless noted, calls come from the whole dose curve; as a rule, active = well fitted curve in either direction with a large enough effect (not every such curve was filed as active); inconclusive = small, poorly fitted or top-dose-only effect, or another doubt; inactive = flat fitted curve, though single readings scatter.

Consider `COc1cc(NC2=CC(=O)CC(C)(C)C2)cc(OC)c1OC`, for which the activity change, negative = inhibition in experiment [1] is 7.47%; in experiment [2], -11.1%. In addition, in experiment [3], the activity, negative = inhibition was 15.1%. Besides, in experiment [4], the Potency was more than 20.6 µM. The activation in experiment [5] is -12.9%.
For the compound `CCCSc1nc(C)c(CC(=O)O)c(=O)[nH]1`, the activity change, negative = inhibition was -6.75% in experiment [1] and 13% in experiment [2]. For the same compound, the activity, negative = inhibition in experiment [3] was -1.03%. The Potency in experiment [4] is more than 20.6 µM. In experiment [5], the activation is 11%.
For the compound `CCSC(SCC)[C@H](O)[C@@H](O)[C@H](O)[C@H](O)CO`, the activity change, negative = inhibition in experiment [1] was -0.356%; in experiment [2], 8.22%. Also, the activity, negative = inhibition in experiment [3] was 10.1%. In experiment [4], the Potency was more than 20.6 µM. The activation in experiment [5] is 9.48%.
With `CCCCOc1nc2ccccc2nc1C(C#N)C(=O)NC1CCCCC1` (stereo not given), the activity change, negative = inhibition in experiment [1] was 8.43%; in experiment [2], -13.6%. Moreover, the activity, negative = inhibition in experiment [3] was 25.7%. Moreover, the Potency in experiment [4] was more than 20.6 µM; in experiment [5] it was 12.6 µM (active).
Regarding `N#Cc1nc(COc2ccccc2)oc1N1CCCC1`, the activity change, negative = inhibition in experiment [1] was -20.4%; in experiment [2] it was 4.75%. Also, the activity, negative = inhibition in experiment [3] was 0.032%. Also, the Potency in experiment [4] was more than 20.6 µM. Moreover, the activation in experiment [5] was -0.614%.
In the same order, the values of `COC(=O)c1sc(NC(C)=O)c(C(=O)OC)c1C` are 2.69%, 2.63%, 1.36%, more than 20.6 µM and 21.1%.
As to `COc1ccc(C2C(C#N)=C(N)Oc3n[nH]c(C)c32)cc1CSc1ccccn1` (stereo not given), the activity change, negative = inhibition was -15.2% in experiment [1] and 13.4% in experiment [2]. Further, the activity, negative = inhibition in experiment [3] is -27.9%. For the same compound, the Potency in experiment [4] is more than 20.6 µM. Also, the activation in experiment [5] was -21.4%.
Consider `COc1ccc(C(=O)OC(C)CN2CCN(C)CC2)cc1OC` (stereo not given), for which the figures for the activity change, negative = inhibition in experiment [1] and in experiment [2] were 4.78% and -6.37%, respectively. In addition, the activity, negative = inhibition in experiment [3] is 11.6%. Also, in experiment [4], the Potency was more than 20.6 µM. In addition, the activation in experiment [5] is 7.74%.
For `CCCC(=O)N(Cc1cc2ccccc2[nH]c1=O)c1ccccc1OC`, the activity change, negative = inhibition in experiment [1] is -6.44%; in experiment [2], 22.4%. For the same compound, in experiment [3], the activity, negative = inhibition was 5.08%. Also, the Potency in experiment [4] was more than 20.6 µM. Also, in experiment [5], the activation is -13.3%.
As to `CCCCOC(=O)Nc1ccc(S(=O)(=O)Nc2nc(C)cc(C)n2)cc1`, the activity change, negative = inhibition in experiment [1] was -5.25%; in experiment [2] it was -8.58%. For the same compound, the activity, negative = inhibition in experiment [3] is -5.4%. Also, in experiment [4], the Potency was more than 20.6 µM. Also, the activation in experiment [5] is -6.31%.
Taken in the same sequence, the figures for `COc1cc(C2C3C(=O)N(c4ccc(F)cc4)C(=O)C3ON2c2ccccc2)ccc1O` (stereo not given) were -17.6%, 0.386%, -1.27%, more than 20.6 µM and -4.56%.
In the same order, the values of `CCOC(=O)CSc1nnc(C)c(=O)[nH]1` are 12.3%, -0.387%, -1.23%, more than 20.6 µM and -0.909%.
Taken in the same sequence, the figures for `CCCCOc1ccccc1C(=O)NCCCCCC(=O)O` were 10.2%, 11.6%, 2.29%, more than 20.6 µM and 8%.
As for `O=C(NC1CCCCC1)Nn1c(-c2ccccc2)nc2ccccc2c1=O`, the activity change, negative = inhibition in experiment [1] is -2.78%; in experiment [2], -2.06%. Moreover, in experiment [3], the activity, negative = inhibition was 13.2%. Besides, in experiment [4], the Potency was more than 20.6 µM. Moreover, the activation in experiment [5] was 1.48%.
Taken in the same sequence, the figures for `COc1cccc(Cn2c(Oc3ccccc3)nc3c2c(=O)n(C)c(=O)n3C)c1` were -23.1%, -10.8%, -11.1%, more than 20.6 µM and -17.4%.
In the same order, the values of `COc1ccc(CCn2c(=N)c(C#N)cc3c(=O)n4ccccc4nc32)cc1` are -1.65%, -0.836%, 3.03%, more than 20.6 µM and 22.3%.
Regarding `O=C1C(=O)N(Cc2cccnc2)C(c2ccccn2)/C1=C(/O)c1ccccc1` (stereo not given), the activity change, negative = inhibition in experiment [1] was -5.8%; in experiment [2] it was -4.6%. In addition, in experiment [3], the activity, negative = inhibition is 4.87%. Also, in experiment [4], the Potency was more than 20.6 µM. Moreover, the activation in experiment [5] is 2.14%.
Taken in the same sequence, the figures for `Cc1cccc(-n2ncc3c(NCc4ccco4)ncnc32)c1` were -15.1%, -12.4%, -20.3%, more than 20.6 µM and 8.46%.
In the same order, the values of `CN1CCN(c2c3c(c(C#N)c4nc5ccccc5n24)CCCC3)CC1` are 14.7%, 0.538%, 5.04%, more than 20.6 µM and -2.43%.
`Cc1nn(-c2ccccc2)c2c1C(=O)NC(=O)C(C)(C)C2`: the activity change, negative = inhibition was -3.8% in experiment [1] and 0.783% in experiment [2]. The activity, negative = inhibition in experiment [3] is 3.56%. Moreover, in experiment [4], the Potency is more than 20.6 µM. In experiment [5], the activation is -11.1%.
As to `CC(C)NC(=O)N1CCOCCOCCN(C(=O)NC(C)C)CCOCCOCC1`, the values for the activity change, negative = inhibition in experiment [1] and in experiment [2] were 8.52% and 0.977%, respectively. Also, the activity, negative = inhibition in experiment [3] is 0.97%. Further, the Potency in experiment [4] is more than 20.6 µM. Further, the activation in experiment [5] is 3.05%.
For the compound `CC(C)CNC(=O)c1c(N)n(/N=C/c2cccnc2)c2nc3ccccc3nc12`, the figures for the activity change, negative = inhibition in experiment [1] and in experiment [2] were 9.25% and 329% [activator] (active), respectively. For the same compound, in experiment [3], the activity, negative = inhibition was 16.6%. The values for the Potency in experiment [4] and in experiment [5] were more than 20.6 µM and 10 µM (active), respectively.
